Data reported in PubChem BioAssay AID1508608 (The Scripps Research Institute Molecular Screening Center, 2020).
Among all 2,300 compounds or so, about 20 (0.9%) were called active. The full list was thinned out, with actives kept by preference. Values without a mark were called inactive.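 The calls were made as follows: active = mean activation across replicates above 26.72%, the hit cutoff set for this confirmation screen; inactive = the rest.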

Biological target: G-protein coupled receptor 151 (Homo sapiens) (UniProt Q8TDV0)
Sequence (Q8TDV0 whole entry, looked up): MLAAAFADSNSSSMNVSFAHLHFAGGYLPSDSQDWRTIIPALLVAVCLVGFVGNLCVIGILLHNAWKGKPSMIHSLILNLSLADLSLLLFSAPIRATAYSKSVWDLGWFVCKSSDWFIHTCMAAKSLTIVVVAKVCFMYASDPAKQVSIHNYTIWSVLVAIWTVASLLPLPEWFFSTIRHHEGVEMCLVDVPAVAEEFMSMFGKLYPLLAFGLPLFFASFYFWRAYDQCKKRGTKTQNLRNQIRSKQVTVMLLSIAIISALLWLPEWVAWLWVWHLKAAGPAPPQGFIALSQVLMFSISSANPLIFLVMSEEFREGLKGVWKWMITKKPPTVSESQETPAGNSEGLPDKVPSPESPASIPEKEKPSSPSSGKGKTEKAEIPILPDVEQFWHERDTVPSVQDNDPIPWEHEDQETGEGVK
Experiment: GPR151 agonism via beta-arrestin recruitment – cell-based, PathHunter beta-arrestin, luminescence, set 2, confirmation (AID 1508608);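 also: 0% = plate median of compound wells and 100% = EA reagent high control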
Conditions: GPR151 PathHunter beta-arrestin cells, 90 min, at 11.2 µM, hits give high values; 100% = signal from added EA reagent unless noted

For `CCOC(=O)c1nc2ccccc2c(=O)n1-c1ccc(C)cc1Br`, which activation is on record?
Its activation is -0.06%.

`CCn1c(/C=C/C=C2\N(C)c3ccccc3C2(C)C)[n+](Cc2ccccc2)c2ccccc21` was tested. Which activation did it give?
Its activation is 35.2% (active).

With `O=C(Nc1ccc(Cl)cc1C(=O)c1ccccc1)c1cc([N+](=O)[O-])ccc1Cl` as the compound, how does the activation read?
The activation was -4.58%.

`CC[n+]1c(/C=C/C=C2\N(C)c3ccccc3C2(C)C)n(-c2ccccc2)c2ccc(C)cc21` was tested. Which activation did it give?
The activation was 19.5%.

`CCCCn1c(C)c(C(=O)OCC)c2cc(OC(=O)CCC)c3ccccc3c21` was tested. Which activation did it give?
The activation was 1.16%.

Which activation does the source give for `C[C@H]1CC[C@@H]2[C@@H](C)[C@H]3[C@H](CC4[C@@H]5CC=C6CC(O[C@@H]7O[C@H](CO)C(O[C@@H]8O[C@@H](C)[C@H](O)[C@@H](O)[C@H]8O)[C@H](O)[C@H]7O[C@@H]7O[C@@H](C)[C@H](O)[C@@H](O)[C@H]7O)CC[C@]6(C)[C@H]5CC[C@@]43C)N2C1` (stereo not given in full) here?
The activation was 81.8% (active).

Which activation does the source give for `C[C@@H]1O[C@@H](O[C@H]2C[C@@H](O)[C@]3(CO)[C@H]4[C@H](O)C[C@]5(C)[C@@H](C6=CC(=O)OC6)CC[C@]5(O)[C@@H]4CC[C@]3(O)C2)[C@H](O)[C@H](O)[C@H]1O` here?
The activation was 13.4% [setting not given].

For `CCCCOc1ccc(C(=O)Nc2ccc(Cl)cc2C(=O)c2ccccc2)cc1`, which activation is on record?
Its activation is -0.96%.

For `COCCOC(=O)C1=C(C)OC(N)=C(C#N)C12C(=O)N(CC(=O)OC)c1ccccc12` (stereo not given), which activation is on record?
Its activation is -4.79%.

How did the activation turn out when `CC[n+]1c(/C=C/C=C2\N(C)c3ccccc3C2(C)C)n(-c2ccccc2)c2cc(Cl)ccc21` was run?
Its activation is 13.7%.
